Compound activity: PubChem BioAssay, National Center for Advancing Translational Sciences (NCATS)
D2 PAM-1: human D2 receptor positive allosteric modulation; P14416; DiscoveRx D2 beta-arrestin cells, luminescence, 90 min; 100% = 57 uM dopamine signal; potentiation, % (test concentration not listed); 0.23% of 360,000 active; in the data active = potentiation above about 50%; inconclusive = mostly about 30% to 49%
Target sequence (P14416 whole entry, looked up): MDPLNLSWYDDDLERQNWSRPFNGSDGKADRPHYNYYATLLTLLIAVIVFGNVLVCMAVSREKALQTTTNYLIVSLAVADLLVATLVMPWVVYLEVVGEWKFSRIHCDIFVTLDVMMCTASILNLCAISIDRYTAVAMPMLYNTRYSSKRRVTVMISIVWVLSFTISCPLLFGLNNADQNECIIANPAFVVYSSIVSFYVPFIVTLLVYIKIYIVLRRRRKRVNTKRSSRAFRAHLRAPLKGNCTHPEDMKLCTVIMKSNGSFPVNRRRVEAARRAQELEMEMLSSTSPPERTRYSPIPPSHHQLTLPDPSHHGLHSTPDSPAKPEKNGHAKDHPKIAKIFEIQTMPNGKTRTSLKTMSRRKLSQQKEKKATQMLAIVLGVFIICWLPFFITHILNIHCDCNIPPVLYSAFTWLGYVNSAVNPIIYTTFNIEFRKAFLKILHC
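D2 cells co-treated with compound plus 50 nM dopamine (EC20) for 90 min at 37 deg C to detect potentiation. Beta-arrestin recruitment was read as enzyme-fragment luminescence after 1 h at ambient temperature. Full response was set by 57 uM dopamine.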
D2 antagonist: antagonists of human D2 dopamine receptor; P14416; HEK293 TREx D2 cells, calcium flux, dopamine EC80; inhibition, % at 10 µM; 2% of 340,000 active; AID 485344; in the data active = inhibition above about 30%; inactive = below that, where a call was filed; note: 0% is about no effect
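In this primary screen, negative modulation is detected by tracking calcium flux after an EC80 dopamine challenge in inducible HEK293 T-REx D2 cells preexposed to test compound for 180 s.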
D2 ag-1: activates the human D2 dopamine receptor | 0.53% of 340,000 active | AID 485358 | P14416 | HEK293 T-REx D2 cells, calcium flux agonist mode | activation, % at 2 µM;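 active = activation over 3 SD above normal in the single-dose calcium agonist read, cut at about 30% in these data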; note: 0% is about no effect
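Calcium-flux readout, 1 cycle/sec over 180 s following compound pin transfer, in inducible HEK293 Trex D2 cells (force-coupled); dopamine controls included. Positive calcium responses during this window marked compounds as potential agonists.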
D2 ag-2: human D2 receptor agonism in beta-arrestin assay; P14416; 0.084% of 360,000 active; DiscoveRx PathHunter D2 beta-arrestin, luminescence, 90 min; 100% = 57 uM dopamine signal; AID 624465; activation, % (no concentration beside the values); in the data active = activation above about 40%; inconclusive = between about 15% and that limit
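DiscoveRx PathHunter D2 beta-arrestin cells (2,100/well) attached overnight, then compound-stimulated 90 min at 37 C in HBSS/10 mM HEPES/0.1% Tween-20 buffer; beta-galactosidase complementation read by luminescence after 1 h at ambient temperature. Dopamine 57 uM final (EC100) as control.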
D2 PAM-2: positive allosteric modulators of human D2 dopamine receptor; P14416; HEK293 T-REx D2, calcium flux, EC20 dopamine potentiation; potentiation, % at 10 µM; 0.34% of 340,000 active; AID 485347;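 active = potentiation over 3 SD above the plate norm, cut at about 30% in these data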; note: 0% is about no effect
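Potentiation of an EC20 dopamine calcium response measured kinetically over 180 s, after a preceding 180 s compound-only read flagging agonists. Cells: inducible Hek293 Trex D2 line, 4000/well, cultured overnight at 30 C before dye loading.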
Active calls of the source: *; ? = inconclusive; nt = no result given. Most compounds without a hit are left out; they make up all but 2.4% or so of the library.

SMILES | D2 PAM-1 | D2 antagonist | D2 ag-1 | D2 ag-2 | D2 PAM-2
CCCCn1c(SCC(=O)c2ccc(O)cc2O)nc2cc(S(N)(=O)=O)ccc21 | -5 | 32* | 1 | -3 | -5
Cc1ccc(Cl)cc1NC(=S)N(CCCN1CCN(C)CC1)Cc1cccs1 | -18 | 45* | 2 | -7 | -30
N#CC(C#N)=C1C=C2C=C(N3CCOCC3)CCC2CC1 (stereo not given) | 14 | 65* | 132* | -3 | -26
CN(C1CCCCC1)S(=O)(=O)c1cccc2nsnc12 | -4 | 32* | -1 | -4 | -6
CC(C)c1nnc(NC(=O)CS(=O)(=O)Cc2ccccc2)s1 | 4 | 55* | 0 | 5 | 4
COc1ccc(CC(=O)NCC(c2cccs2)S(=O)(=O)c2ccc(C)cc2)cc1 (stereo not given) | nt | nt | -1 | nt | 4
COc1ccc(/C=C(/NC(=O)c2cccc([N+](=O)[O-])c2)C(=O)O)cc1OC | -4 | 56* | 0 | 4 | -3
Cc1cccc(N2CCN(Cc3nc(-c4ccccc4Cl)oc3C)CC2)n1 | -7 | 40* | 2 | 3 | -5
Oc1ccc(-c2nccc(-c3ccc(Cl)cc3Cl)n2)cc1 | -3 | 6 | -1 | 0 | 95*
COc1cccc(NC(=S)N2CCN(c3ccccn3)CC2)c1 | 4 | -8 | 32* | ? | -9
CS(=O)(=O)c1ccccc1C(=O)Nc1ccccc1Cc1ccccc1 | -1 | -14 | 0 | 1 | -7
COc1ccc(Cn2c(CNS(=O)(=O)c3ccc(Cl)s3)nc3cccnc32)cc1 | nt | nt | 0 | nt | 0
CC1(C(=O)NNC(=O)c2ccc([N+](=O)[O-])cc2)CC1(Br)Br (stereo not given) | -28 | 37* | 0 | -5 | 4
C/C(=N\NC(=O)c1ccc(Br)cc1)c1cccc(NC(=O)c2cccnc2)c1 | -3 | 32* | -2 | 0 | -18
COc1ccc(-n2c3c(cc(-c4nc(-c5ccc(Cl)cc5)cs4)c2=O)C(=O)CC(C)(C)C3)cc1 | nt | nt | 0 | nt | 2
C[C@H](NC(=O)N1CCn2c1nc1ccccc12)C(=O)NC1CC1 | -7 | 67* | 1 | 0 | -11
CC(C)(C)c1ccc(C(=O)NCCc2csc3nc(-c4ccccc4F)nn23)cc1 | nt | nt | 0 | nt | 7
CC(C)Oc1ccc(CNC(=O)c2cccc(NC(=O)c3nsc4ccccc34)c2)cc1 | nt | nt | 0 | nt | -3
Cc1ccc(C(=O)CCC(=O)CCC(=O)O)cc1 | -2 | nt | nt | -1 | nt
Cc1cc(-c2ccc(S(=O)(=O)Nc3cccc(Cl)c3C)cc2)on1 | nt | nt | -1 | nt | -5
COc1ccccc1C/C(N)=N/OC(=O)c1cccs1 | 53* | 3 | 0 | ? | -4
CC1(C)C(C=C(Cl)Cl)C1C(=O)N/N=C/c1ccccc1F (stereo not given) | -12 | 60* | 1 | -7 | 11
CCOc1cc(-c2cc(-c3ccc(N)cc3)nc(N)c2C#N)ccc1O | -11 | 6 | -2 | 8 | 3
CCCN(CCC)S(=O)(=O)c1ccc(N2CCCCS2(=O)=O)cc1 | nt | nt | -2 | nt | -3
COc1cc(S(=O)(=O)NC2CCSc3ccccc32)ccc1NC(C)=O (stereo not given) | -5 | 6 | -2 | -2 | 33*
CS(=O)(=O)Nc1nc2n(n1)C(c1ccccc1)C=C(c1ccc(Br)cc1)N2 (stereo not given) | 75* | -5 | 2 | ? | -6
N/C(=N\OC(=O)c1ccccc1Br)c1cccc([N+](=O)[O-])c1 | ? | -7 | -1 | ? | 8
OC(COCc1cccs1)CN1CCCCCC1 (stereo not given) | -28 | -3 | -1 | 1 | 30
C/C(=N/NC(=O)CN(c1ccccc1)S(=O)(=O)c1ccccc1)c1ccccc1O | -78 | 52* | 1 | 1 | -17
c1ccc(-c2noc(CSc3nc4ccccc4o3)n2)cc1 | -7 | -3 | -1 | 1 | -5
